Dicer inh: human Dicer pre-microRNA cleavage inhibition; Q9UPY3; cat-ELCCA pre-miR-21 Dicer processing, chemiluminescence; active compounds read high; z-score at 25 µM; hit rate 6% among 47,000; AID 1347074; in the data active = z-score above about 3, passing the limit was not always enough;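 also: higher signal means more uncleaved substrate so more Dicer inhibition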
Each line names hits and unclear results; the compound was inactive in the other large screens. Shown is part of a subset that was picked to be rich in hits.

Cc1ccc(OCCOc2ccc(Oc3nc(N(C)C)nc(N(C)C)n3)nn2)cc1	none
Oc1ccc(Cl)cc1Sc1cc(Cl)ccc1O	Dicer inh 3.16
O=C(O)c1ccc2nc3ccccc3nc2c1	none
COc1cccc(-c2nnc(SCc3cccc(Cl)c3)o2)c1	none
C=CCN1C(=O)C2(/C(=C(/O)c3ccc(C)cc3)C(=O)C(=O)N2CCCOC)c2ccccc21 (stereo not given)	none
COc1ccc(NS(=O)(=O)c2ccc(NS(=O)(=O)c3ccc(C)cc3)cc2)nn1	none
CCSCCOC(=O)C1=C(C)NC2=C(C(=O)CCC2)C1c1ccc(OC)c(OC)c1 (stereo not given)	Dicer inh 4.84
COc1cccc(C(=O)Nc2nc(SCc3ccc(Cl)cc3)n[nH]2)c1	none
CSc1nnc2c(n1)[nH]c1ccc(C)cc12	none
COc1ccc(Br)c(C(=O)/C(C#N)=N/O)c1	none
O=C(c1cccnc1)N1CCN(C(=O)c2ccco2)CC1	Dicer inh 4.65
COC(=O)CCC(=O)Nc1ccc(C)cc1	none
Cc1nnc(SCc2ccccc2Cl)[nH]c1=O	Dicer inh 3
Nc1ccc(S(=O)(=O)c2ccc(N)cc2)cc1	none
N/C(=N\OC(=O)Nc1ccc(Cl)cc1)c1nccnc1Oc1cccc(C(F)(F)F)c1	none
CCN(c1cccc2ccccc12)S(=O)(=O)c1ccccc1	none
CCOC(=O)C1=C(C)NC(=O)C1CC(=O)Nc1ccc(C(=O)OCC)cc1 (stereo not given)	none
CCOC(=O)C1=C(C)NC(C)=C(C(=O)OCC)C1c1ccc(OC)cc1Cl	none
COC(=O)c1sc2ccccc2c1OC(=O)c1c(-c2c(Cl)cccc2Cl)noc1C	none
CCOc1cc(CNCCSc2nnnn2C)ccc1OC	none
O=C(Oc1ccc2c(=O)c(-c3ccccc3Cl)coc2c1)c1cccs1	none
Clc1ccc(Sc2c(Cl)cncc2Cl)cc1	none
COc1ccc(CN2CCN(Cc3ccco3)CC2)c(OC)c1	Dicer inh 3.6
Cc1ccnc(NS(=O)(=O)c2ccccc2)c1	none
CCOC(=O)c1c(O)c2ccccc2n(C)c1=O	none
COc1ccc(S(=O)(=O)N2CCN(S(=O)(=O)c3ccc4ccccc4c3)CC2)cc1	none
C/C(=C\C(=O)c1ccccc1)NCC#N	none
Cc1[nH]c(=S)[nH]c(=O)c1Oc1ccccc1	none
COc1ccc(C=Nc2cccc(NC(=O)c3ccccc3O)c2)cc1	none
COCCN1CNc2c(c(=O)n(C)c(=O)n2C)C1	Dicer inh 3.5
CCOC(=O)NNC(=S)Nc1ccc(Cl)cc1	none
NS(=O)(=O)c1cccc(NC(=O)Nc2cccs2)c1	none
O=C(c1cccc(F)c1)N1CCN(C(=O)c2cc3n(n2)C(C(F)(F)F)CC(c2ccco2)N3)CC1 (stereo not given)	none
COc1nc(-c2ccccc2)ccc1-c1noc(-c2ccc(C)cc2)n1	none
Nc1c(C(=O)Nc2ccc(F)cc2)sc2nc3c(cc12)CCCCC3	none
O=[N+]([O-])c1ccc(OCc2ccccc2)cc1/C=C\N1CCCC1	Dicer inh 3
Cc1cc2n(n1)C(c1ccc(O)cc1O)Nc1c(C)cccc1-2 (stereo not given)	none
Cc1cc(NS(=O)(=O)c2ccc(Nc3nc(-c4c(C)nc5ccccn45)cs3)cc2)no1	Dicer inh 3.5
Cc1ccc(/C(C#N)=C2C=C/C(=N\O)C(Cl)=C\2)cc1	none
O=C1CCCC(OC(=O)c2ccccc2Cl)=C1Cl	none
Cn1nc(C(F)(F)C(F)F)cc1-c1ccccc1O	Dicer inh 5.32
Fc1ccc(N2CCN(Cc3cn[nH]c3-c3ccccc3)CC2)cc1	Dicer inh 3.48
O=S(=O)(NCc1ccncc1)c1cccs1	none
O=c1c2oc3nc(-c4ccccc4)cc(-c4ccco4)c3c2ncn1/N=C/c1ccc(F)cc1	none
Cc1cccc(C(=O)Oc2ccc3oc(=O)sc3c2)c1	Dicer inh 5.5
COC(=O)c1ccc(N2C(=O)CSC2c2ccc(OC)cc2)cc1 (stereo not given)	none
O=C1CC(CSc2nnnn2-c2ccccc2)=NN1c1nc2ccccc2[nH]1	none
Cc1cc2n(n1)C(/C=C\c1ccccc1)Nc1c(C)cccc1-2 (stereo not given)	Dicer inh 6.04
COc1ccccc1Nc1nc(-c2c(C)nc3cc(C)ccn23)cs1	Dicer inh 4.6
CC(C)(C)S(=O)(=O)C/C(N)=N/OS(=O)(=O)c1ccc(F)cc1F	none
O=C(c1cc2n(n1)C(C(F)(F)F)CC(c1ccc(Br)cc1)N2)N1CCCCC1 (stereo not given)	none
O=C(NCc1ccco1)c1cc2n(n1)C(C(F)(F)F)CC(c1ccc3c(c1)OCO3)N2 (stereo not given)	Dicer inh 3.79
Clc1ccccc1/C=N/Nc1nc(-c2ccccc2)cs1	none
COc1ccc(N2C(=O)N(c3ccc(OC)cc3)C3CS(=O)(=O)CC32)cc1 (stereo not given)	Dicer inh 3.9
O=C(Oc1ccc(OC(=O)c2ccncc2)cc1)c1ccncc1	none
O=c1[nH]c(/C=C/c2ccccc2O)nc2ccccc12	none
O=C(c1cccc(Cl)c1)c1cc2cc([N+](=O)[O-])ccc2o1	none
COc1ccc(C2CC(=O)C3=C(C2)Nc2ccccc2NC3c2ccc(O)cc2)cc1 (stereo not given)	none
O=C(NNC(=O)c1ncc(C(F)(F)F)cc1Cl)c1ccc(Cl)cc1	none
CN1C(=O)C(O)(CC(=O)c2ccc3c(c2)OCO3)c2ccccc21 (stereo not given)	none
CCCCCCCCNC(C)C(O)c1ccc(SC(C)C)cc1 (stereo not given)	none
COC(=O)c1ccc(C2CC(=O)Nc3c2cc(Br)c2ccccc32)cc1 (stereo not given)	none
O=C1C=C(NCCSCc2ccccc2Cl)CC(c2ccc3c(c2)OCO3)C1 (stereo not given)	none
CC(Oc1ccc(Cl)cc1Cl)C(=O)Oc1ccc(Cl)cc1Cl (stereo not given)	none
COc1ccc(N2C(=O)C3CC=C(Cl)CC3C2=O)cc1 (stereo not given)	none
COc1ccc(Oc2c(C(F)(F)F)oc3cc(OC(=O)c4cccs4)ccc3c2=O)cc1	none
CCCCN1C(=O)C(=O)c2ccccc21	none
C=CCN1C(=O)C2(/C(=C(/O)c3ccc(C)cc3)C(=O)C(=O)N2CCCN(C)C)c2ccccc21 (stereo not given)	none
Cc1csc(Cn2nc(CC(=O)NNC(=S)Nc3ccccc3)c3ccccc3c2=O)n1	none
COc1cc(CN2CCN(Cc3ccc(OC)cc3OC)CC2)cc(OC)c1	none
CS/C(NCc1cccnc1)=C(/C#N)C(=O)C1CC1	none
C=CCn1c(SCc2nnc(SCC(C)=O)n2-c2ccccc2)nnc1-c1ccccc1	none
Fc1ccc(-c2cn3cc(Cc4ccccc4Cl)sc3n2)cc1	none
Cn1ccnc1SCC(=O)c1ccc(Cl)cc1	none
CC(C)CN1C(=O)C(=O)/C(=C(\O)c2ccc(Cl)cc2)C1c1ccccn1 (stereo not given)	none
CSc1sc(C(=O)N/N=C/c2c(Cl)cccc2Cl)cc1S(=O)(=O)C(C)C	none
Cc1nnsc1C(=O)NNS(=O)(=O)c1ccc(CNC(=O)c2ccccc2)s1	none
Cc1onc(-c2ccccc2)c1-c1csc(N/N=C/c2ccccc2)n1	Dicer inh 4
CCc1c(C)sc(NC(=O)c2cc3n(n2)C(C(F)(F)F)CC(c2ccco2)N3)c1C#N (stereo not given)	Dicer inh 3.98
CC1(C)C2CCC1(C)C(N1CCN(Cc3ccccc3)CC1)C2 (stereo not given)	none
CCN1CCN(c2nc3c(c(=O)n(C)c(=O)n3C)n2Cc2ccc(Cl)cc2)CC1	none
Cc1cc(NC(=O)CSc2nc(-c3ccccc3)c(C#N)c(=O)[nH]2)no1	none
Cc1[nH]c2c(C)cccc2c(=O)c1CN(C)Cc1ccccc1	none
Cc1cc2oc3c(c(=O)c2cc1C)C(c1ccccc1F)N(CCCN1CCOCC1)C3=O (stereo not given)	none
COc1ccc(-c2nc3n(n2)C(c2cccc(OC)c2OC)C2=C(CC(C)(C)CC2=O)N3)cc1 (stereo not given)	none
COc1ccc(-c2nnc(SCC(=O)OC(C)C)o2)cc1	Dicer inh 3.1
CC1C(c2ccccc2)OCCN1CN1C(=O)c2ccccc2C1=O (stereo not given)	Dicer inh 3.71
CSc1ncc(C#N)c2nc(-c3ccc(Cl)cc3)nn12	none
